Activity calls are given as the source filed them. Rule for the calls: active = hit-call score of the fitted dose curve at least 0.9, where 1 is the maximum; inactive = score below 0.9.
Tests used:
Conditions in all cases: mRNA level, 48 h; actives raise or lower the signal
[1] = read-out: Ezrin (EZR), EZR (gene 7430); assay: LTEA_HepaRG_EZR: Life Technologies and Expression Analysis (LTEA) Assay for Ezrin (EZR) using HepaRG (AID 2283491)
Method in brief: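 Differentiated human HepaRG cells, 48 h after plating, were exposed in serum-free induction medium for 48 hours to eight half-log concentrations up to 100 uM in 0.5% DMSO. EZR mRNA was measured by TaqMan qRT-PCR, normalized to ACTB, GAPDH and POLR2A, and fitted bidirectionally against DMSO.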

[2] = read-out: Cytochrome P450 3A7 (Homo sapiens) (UniProt P24462); assay: LTEA_HepaRG_CYP3A7: Life Technologies and Expression Analysis (LTEA) Assay for CYP3A7 using HepaRG (AID 2283492)
Method in brief: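 Cells were thawed, plated, cultured 48 h, then treated for a further 48 h with chemicals (eight-point half-log series from 100 uM, 0.5% DMSO). RNA was isolated and CYP3A7 expression quantified by qRT-PCR normalised to ACTB, GAPDH and POLR2A.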

[3] = read-out: CYP3A5 (gene 1577); assay: LTEA_HepaRG_CYP3A5: Life Technologies and Expression Analysis (LTEA) Assay for CYP3A5 using HepaRG (AID 2283493)
Method in brief: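 Readout was CYP3A5 mRNA by qRT-PCR. HepaRG cultures were exposed for 48 h in serum-free induction medium to chemicals at up to 100 uM, and responses were fitted in both directions relative to DMSO vehicle.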

[4] = read-out: Fatty Acid-Binding Protein 1 (FABP1), FABP1 (gene 2168); assay: LTEA_HepaRG_FABP1: Life Technologies and Expression Analysis (LTEA) Assay for Fatty Acid-Binding Protein 1 (FABP1) using HepaRG (AID 2283494)
Method in brief: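 Values reflect bidirectional concentration-response fitting of FABP1 mRNA change against 0.5% DMSO controls. Human HepaRG cultures received eight half-log doses (top 100 uM) for 48 h; expression quantified by TaqMan qRT-PCR with housekeeping-gene normalization.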

[5] = read-out: Cytochrome P450 4A22 (Homo sapiens) (UniProt Q5TCH4); assay: LTEA_HepaRG_CYP4A22: Life Technologies and Expression Analysis (LTEA) Assay for Cytochrome P450 4A22 (CYP4A22) using HepaRG (AID 2283495)
Method in brief: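 Cryopreserved HepaRG cells, plated and cultured 48 h, then switched to serum-free induction medium and treated 48 h (duplicates, up to 100 uM, half-log steps, 0.5% DMSO). Expression change of CYP4A22 was fitted bidirectionally against vehicle.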

[6] = read-out: Cytochrome P450 7A1 (Homo sapiens) (UniProt P22680); assay: LTEA_HepaRG_CYP7A1: Life Technologies and Expression Analysis (LTEA) Assay for Cytochrome P450 7A1 (CYP7A1) using HepaRG (AID 2283496)
Method in brief: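 Using 0.5% DMSO as vehicle and baseline, chemicals were tested in duplicate over an 8-point range from 100 uM on HepaRG cells for 48 h; qRT-PCR signals were normalised to ACTB, GAPDH and POLR2A.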

[7] = read-out: Glutathione S-Transferase (GSTA2), GSTA2 (gene 2939); assay: LTEA_HepaRG_GSTA2: Life Technologies and Expression Analysis (LTEA) Assay for Glutathione S-Transferase (GSTA2) using HepaRG (AID 2283497)
Method in brief: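 Oxidative-stress marker GSTA2 is quantified by TaqMan qRT-PCR in HepaRG cultures treated 48 h across an eight-point range to 100 uM. Expression is normalized to endogenous controls and compared with 0.5% DMSO vehicle.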

[8] = read-out: Glutamate-cysteine ligase catalytic (GCLC), GCLC (gene 2729); assay: LTEA_HepaRG_GCLC: Life Technologies and Expression Analysis (LTEA) Assay for Glutamate-cysteine ligase catalytic (GCLC) using HepaRG (AID 2283498)
Method in brief: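 Oxidative-stress marker GCLC is measured as mRNA change in human HepaRG liver cells after 48 h chemical treatment in 0.5% DMSO, eight concentrations from 100 uM. Activity is fitted bidirectionally against vehicle.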

[9] = read-out: growth arrest and DNA damage 45 (GADD45G), GADD45G (gene 10912); assay: LTEA_HepaRG_GADD45G: Life Technologies and Expression Analysis (LTEA) Assay for growth arrest and DNA damage 45 (GADD45G) using HepaRG (AID 2283499)
Method in brief: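 Human hepatic HepaRG line treated 48 h with chemicals (eight concentrations, half-log steps from 100 uM); transcript induction or repression of GADD45G scored by qRT-PCR versus DMSO vehicle.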

[10] = read-out: Glutamate-cysteine ligase regulatory (GCLM), GCLM (gene 2730); assay: LTEA_HepaRG_GCLM: Life Technologies and Expression Analysis (LTEA) Assay for Glutamate-cysteine ligase regulatory (GCLM) using HepaRG (AID 2283500)
Method in brief: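 In this multiplexed HepaRG gene-expression assay, GCLM mRNA change after 48 h treatment (8 concentrations, max 100 uM) was scored against DMSO by bidirectional curve fitting.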

[11] = read-out: Glutathione S-transferase M3 (GSTM3), GSTM3 (gene 2947); assay: LTEA_HepaRG_GSTM3: Life Technologies and Expression Analysis (LTEA) Assay for Glutathione S-transferase M3 (GSTM3) using HepaRG (AID 2283501)
Method in brief: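 Changes in GSTM3 expression, an oxidative-stress marker, were scored by bidirectional curve fitting against 0.5% DMSO vehicle. Human HepaRG cultures received chemicals for 48 h in duplicate, highest concentration 100 uM with half-log dilutions.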

[12] = read-out: Heat shock 70 kDa protein 1 (HSPA1A), gene 3303; assay: LTEA_HepaRG_HSPA1A: Life Technologies and Expression Analysis (LTEA) Assay for Heat shock 70 kDa protein 1 (HSPA1A) using HepaRG (AID 2283502)
Method in brief: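 An oxidative-stress marker readout: HepaRG cells treated 48 h in duplicate with an eight-point series (highest 100 uM) had HSPA1A mRNA quantified by TaqMan qRT-PCR. Activity was fitted in both directions using 0.5% DMSO as baseline.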

[13] = read-out: 3-Hydroxy-3-Methylglutaryl-CoA Synthase 2 (HMGCS2), HMGCS2 (gene 3158); assay: LTEA_HepaRG_HMGCS2: Life Technologies and Expression Analysis (LTEA) Assay for 3-Hydroxy-3-Methylglutaryl-CoA Synthase 2 (HMGCS2) using HepaRG (AID 2283504)
Method in brief: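 Expression of HMGCS2 in human HepaRG liver cells is measured by qRT-PCR 48 h after dosing (highest 100 uM, half-log series, 0.5% DMSO). Values come from bidirectional concentration-response fitting with DMSO as baseline.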

[14] = read-out: HGF (gene 3082); assay: LTEA_HepaRG_HGF: Life Technologies and Expression Analysis (LTEA) Assay for Hepatocyte Growth Facto (HGF) using HepaRG (AID 2283505)
Method in brief: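 Gain or loss of HGF mRNA in human HepaRG liver cells after 48 h chemical exposure; eight concentrations up to 100 uM with 0.5% DMSO vehicle, quantified by TaqMan qRT-PCR.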

[15] = read-out: Insulin Like Growth Factor 1 (IGF1), IGF1 (gene 3479); assay: LTEA_HepaRG_IGF1: Life Technologies and Expression Analysis (LTEA) Assay for Insulin Like Growth Factor 1 (IGF1) using HepaRG (AID 2283506)
Method in brief: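 Endpoint: IGF1 mRNA change by qRT-PCR, housekeeping-normalized, fitted bidirectionally relative to 0.5% DMSO vehicle. Human HepaRG cells were treated 48 h in serum-free induction medium, eight half-log concentrations topping at 100 uM.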

[16] = read-out: Intercellular Adhesion Molecule 1 (ICAM1), ICAM1 (gene 3383); assay: LTEA_HepaRG_ICAM1: Life Technologies and Expression Analysis (LTEA) Assay for Intercellular Adhesion Molecule 1 (ICAM1) using HepaRG (AID 2283507)
Method in brief: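 Gain or loss of transcript in HepaRG hepatic cells is quantified by qRT-PCR after 48 h chemical exposure (up to 100 uM, half-log steps), with DMSO as baseline.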

[17] = read-out: Insulin-like growth factor-binding protein 1 (IGFBP1), IGFBP1 (gene 3484); assay: LTEA_HepaRG_IGFBP1: Life Technologies and Expression Analysis (LTEA) Assay for Insulin-like growth factor-binding protein 1 (IGFBP1) using HepaRG (AID 2283508)
Method in brief: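 mRNA induction or loss was quantified by qRT-PCR after 48 h chemical exposure of human HepaRG cells, with 0.5% DMSO as vehicle and baseline. Concentration-response over eight points up to 100 uM.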

[18] = read-out: Interleukin 6 (IL6), IL6 (gene 3569); assay: LTEA_HepaRG_IL6: Life Technologies and Expression Analysis (LTEA) Assay for Interleukin 6 (IL6) using HepaRG (AID 2283509)
Method in brief: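 Changes in IL6 mRNA, up or down relative to 0.5% DMSO controls, were derived from concentration-response curves in human HepaRG cells treated for 48 h at up to 100 uM, with ACTB, GAPDH and POLR2A as normalizers.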

[19] = read-out: Interleukin 6 Receptor (IL6R), IL6R (gene 3570); assay: LTEA_HepaRG_IL6R: Life Technologies and Expression Analysis (LTEA) Assay for Interleukin 6 Receptor (IL6R) using HepaRG (AID 2283510);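 note: TaqMan qRT-PCR signal normalized to ACTB GAPDH and POLR2A housekeeping genes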
Method in brief: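 In this HepaRG screen, test chemicals act on cells for 48 h at up to 100 uM (eight half-log points, duplicate wells). IL6R expression is quantified by qRT-PCR after normalization to ACTB, GAPDH and POLR2A, with DMSO as baseline.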

[20] = read-out: Hypoxia-inducible factor 1-alpha (Homo sapiens) (UniProt Q16665); assay: LTEA_HepaRG_HIF1A: Life Technologies and Expression Analysis (LTEA) Assay for Hypoxia-inducible factor 1 (HIF1A) Trancription factor using HepaRG (AID 2283503);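 note: HIF1A transcript by TaqMan qRT-PCR normalized to ACTB GAPDH and POLR2A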
Method in brief: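 Gain- or loss-of-signal HIF1A mRNA changes are fitted against a DMSO baseline. HepaRG cultures receive eight concentrations, highest 100 uM, for 48 h in serum-free induction medium with 0.5% DMSO.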

Chain of Hypoxia-inducible factor 1-alpha (Homo sapiens) (Q16665 whole entry, looked up): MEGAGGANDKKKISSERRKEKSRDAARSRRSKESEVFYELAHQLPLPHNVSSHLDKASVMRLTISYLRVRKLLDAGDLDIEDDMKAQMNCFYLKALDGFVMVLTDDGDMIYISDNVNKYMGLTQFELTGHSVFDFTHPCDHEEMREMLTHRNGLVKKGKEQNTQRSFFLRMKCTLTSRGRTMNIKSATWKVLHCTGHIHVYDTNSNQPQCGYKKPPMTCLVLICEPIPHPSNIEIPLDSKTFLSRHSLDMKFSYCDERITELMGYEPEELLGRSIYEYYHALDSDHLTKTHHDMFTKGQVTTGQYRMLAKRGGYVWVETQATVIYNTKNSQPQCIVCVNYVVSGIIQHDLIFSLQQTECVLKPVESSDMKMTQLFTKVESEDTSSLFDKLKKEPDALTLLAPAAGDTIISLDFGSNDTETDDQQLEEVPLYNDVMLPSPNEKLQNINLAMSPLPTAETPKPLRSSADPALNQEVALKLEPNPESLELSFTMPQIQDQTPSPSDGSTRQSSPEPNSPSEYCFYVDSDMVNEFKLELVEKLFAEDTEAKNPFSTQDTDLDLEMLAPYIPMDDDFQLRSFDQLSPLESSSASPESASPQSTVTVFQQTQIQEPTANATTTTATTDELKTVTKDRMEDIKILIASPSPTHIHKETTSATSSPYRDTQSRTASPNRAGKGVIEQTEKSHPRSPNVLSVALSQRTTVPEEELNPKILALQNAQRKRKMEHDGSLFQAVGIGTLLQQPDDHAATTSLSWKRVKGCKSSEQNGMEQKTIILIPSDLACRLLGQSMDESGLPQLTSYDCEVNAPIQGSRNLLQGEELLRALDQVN
Chain of Cytochrome P450 3A7 (Homo sapiens) (P24462 whole entry, looked up): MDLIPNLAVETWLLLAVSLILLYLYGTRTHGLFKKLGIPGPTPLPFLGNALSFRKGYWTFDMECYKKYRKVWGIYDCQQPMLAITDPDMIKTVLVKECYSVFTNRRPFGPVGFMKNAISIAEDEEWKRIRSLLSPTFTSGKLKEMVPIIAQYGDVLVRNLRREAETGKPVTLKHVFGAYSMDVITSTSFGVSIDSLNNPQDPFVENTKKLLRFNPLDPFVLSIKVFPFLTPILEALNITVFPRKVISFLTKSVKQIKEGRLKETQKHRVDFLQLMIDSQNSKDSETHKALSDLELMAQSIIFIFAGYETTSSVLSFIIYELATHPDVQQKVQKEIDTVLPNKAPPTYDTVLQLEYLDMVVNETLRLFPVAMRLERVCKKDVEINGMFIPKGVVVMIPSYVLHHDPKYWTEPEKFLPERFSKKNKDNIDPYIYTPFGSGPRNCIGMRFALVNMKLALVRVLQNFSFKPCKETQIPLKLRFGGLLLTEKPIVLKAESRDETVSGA

O=C(O)Cc1cc(I)c(Oc2ccc(O)c(I)c2)c(I)c1
outcome [1]: inactive | AC50 [2]: 0.0294 µM (active) | AC50 [3]: 0.0881 µM (active) | AC50 [4]: 89.8 µM (active) | AC50 [5]: 0.063 µM (active) | AC50 [6]: 56.8 µM (active) | AC50 [7]: 84.7 µM (active) | outcome [8]: inactive | AC50 [9]: 70.3 µM (active) | AC50 [10]: 79 µM (active) | outcome [11]: inactive | AC50 [12]: 79.7 µM (active) | AC50 [13]: 77.1 µM (active) | AC50 [14]: 66.8 µM (active) | AC50 [15]: 93.7 µM (active) | AC50 [16]: 64.4 µM (active) | AC50 [17]: 71.1 µM (active) | AC50 [18]: 80.4 µM (active) | AC50 [19]: 42.7 µM (active)

Clc1ccccc1C(c1ccccc1)(c1ccccc1)n1ccnc1
outcome [1]: inactive | outcome [2]: inactive | outcome [3]: inactive | AC50 [4]: 18.1 µM (active) | AC50 [5]: 15.7 µM (active) | AC50 [6]: 28.5 µM (active) | AC50 [7]: 50 µM (active) | AC50 [8]: 63 µM (active) | AC50 [9]: 28 µM (active) | AC50 [10]: 24.2 µM (active) | outcome [11]: inactive | outcome [12]: inactive | AC50 [13]: 24.3 µM (active) | AC50 [14]: 26.7 µM (active) | AC50 [15]: 15.8 µM (active) | AC50 [16]: 90.6 µM (active) | AC50 [17]: 16.7 µM (active) | AC50 [18]: 88.6 µM (active) | AC50 [19]: 93 µM (active)

CN(C[C@@H](CC[N+]12CCC(C3CCCCC3)(CC1)CC2)c1ccc(Cl)c(Cl)c1)C(=O)c1cc(C(F)(F)F)cc(C(F)(F)F)c1
outcome [1]: inactive | AC50 [2]: 28.6 µM (active) | AC50 [3]: 68.8 µM (active) | AC50 [4]: 12.5 µM (active) | AC50 [5]: 22.4 µM (active) | AC50 [6]: 23.4 µM (active) | AC50 [7]: 34.2 µM (active) | AC50 [8]: 60.9 µM (active) | outcome [9]: inactive | AC50 [10]: 91.2 µM (active) | AC50 [11]: 15.8 µM (active) | AC50 [12]: 71.9 µM (active) | AC50 [20]: 50 µM (active) | AC50 [13]: 67.4 µM (active) | AC50 [14]: 20 µM (active) | AC50 [15]: 24.1 µM (active) | AC50 [16]: 12.2 µM (active) | AC50 [17]: 13.9 µM (active) | AC50 [18]: 75.6 µM (active) | AC50 [19]: 78 µM (active)

c1ccc2ccccc2c1
outcome [1]: inactive | outcome [2]: inactive | outcome [3]: inactive | outcome [4]: inactive | outcome [5]: inactive | outcome [6]: inactive | outcome [7]: inactive | outcome [8]: inactive | outcome [9]: inactive | outcome [10]: inactive | outcome [11]: inactive | outcome [12]: inactive | outcome [20]: inactive | outcome [13]: inactive | outcome [14]: inactive | outcome [15]: inactive | outcome [16]: inactive | outcome [17]: inactive | outcome [18]: inactive

CCOC(=O)O[C@H](C)OC(=O)c1ccc2c(c1)cc(C(=O)NC1CCN(C(C)C)CC1)n2Cc1cc(-c2ccc(Cl)s2)on1
outcome [1]: inactive | outcome [2]: inactive | outcome [3]: inactive | outcome [4]: inactive | outcome [5]: inactive | outcome [6]: inactive | outcome [7]: inactive | outcome [8]: inactive | outcome [9]: inactive | outcome [11]: inactive | outcome [12]: inactive | outcome [20]: inactive | outcome [13]: inactive | outcome [14]: inactive | outcome [15]: inactive | outcome [16]: inactive | outcome [17]: inactive | outcome [18]: inactive

CC1=CC(=O)/C(=C(/C)O)C(=O)O1
outcome [1]: inactive | outcome [2]: inactive | outcome [3]: inactive | outcome [4]: inactive | outcome [5]: inactive | outcome [6]: inactive | outcome [7]: inactive | outcome [8]: inactive | outcome [9]: inactive | outcome [10]: inactive | outcome [11]: inactive | outcome [12]: inactive | outcome [20]: inactive | outcome [13]: inactive | outcome [14]: inactive | outcome [15]: inactive | outcome [16]: inactive | outcome [17]: inactive | outcome [18]: inactive

From PubChem BioAssay (EPA / NIEHS)
